Experimental data taken from PubChem BioAssay AID504381 (The Scripps Research Institute Molecular Screening Center, 2011).
Active and inactive are the calls of the source. How the calls were made is not given here.

Test system: Sigma receptor 2
Test: radioligand displacement at receptors and transporters – biochemical, PDSP panel, Set 2, late-stage follow-up (AID 504381)
Details: PDSP radioligand binding panel, at 10 µM, stronger effect = higher value

Q: With CC(=O)c1ccc2c(c1)Nc1ccccc1S2 as the compound, how does the inhibition read?
A: -12.2% (inactive)
